# Results as given in the supplement of paper PMC10849652.
# Of roughly 8,800 targets only a part is listed; those with a hit were picked by preference. About 0.5% of all pairs of compound and target were hits. Unmarked numbers belong to inactive results.
# How the values were obtained:
# Experiment in all cases: log2 fold change, soluble protein after heating vs DMSO (PISA); higher = thermal stabilisation; K562 lysate, 10 uM; active = over 0.2 and 3.5 SD of the protein, either way, in both replicates (recomputed)
# [1] = compound: CCCS(=O)(=O)Nc1ccc(F)c(C(=O)c2c[nH]c3ncc(-c4ccc(Cl)cc4)cc23)c1F [vemurafenib]
# Summary of the method: (§1)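 To prepare the extract, K562 pellets were dounce-homogenised in PBS pH 7.4 with 1 mM MgCl2, giving crude material at 1 mg/mL protein. This was treated with 10 μM compound for 30 min, then heated in aliquots for 3 min over 48°C-58°C before pooling and addition of NP-40 to 0.5% at 4°C. Centrifugation at 21,000xg for 90 min left soluble protein in the supernatant, which TMTpro 16plex LC-MS/MS quantified with equalised channel sums. Results are log-two fold changes in thermal stability compared with solvent controls, from duplicates.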
# [2] = compound: CCCS(=O)(=O)Nc1ccc(F)c(C(=O)c2c[nH]c3ncc(Cl)cc23)c1F
# Summary of the method: as §1
# [3] = compound: CCN(CCCOc1ccc2c(Nc3cc(CC(=O)Nc4cccc(F)c4)[nH]n3)ncnc2c1)CCOP(=O)(O)O [barasertib]
# Summary of the method: as §1
# [4] = compound: CC[C@@H]1C(=O)N(C)c2cnc(Nc3ccc(C(=O)NC4CCN(C)CC4)cc3OC)nc2N1C1CCCC1
# Summary of the method: as §1
# [5] = compound: CC[C@@H]1C(=O)N(C)c2cnc(Nc3ccc(C(=O)N[C@H]4CC[C@H](N5CCN(CC6CC6)CC5)CC4)cc3OC)nc2N1C(C)C [volasertib]
# Summary of the method: as §1
# [6] = compound: CCn1c(C(=O)N(C2CC2)C2CC2)cc2c3c(ncn3C)c(Nc3cc(C)n(C)n3)nc21
# Summary of the method: as §1
# [7] = compound: CCn1cc(-c2ccnc3[nH]c(-c4cccc(CN(C)C)c4)cc23)c(-c2ccc(NC(=O)N(C)C)cc2)n1
# Summary of the method: as §1
# [8] = compound: CN1CCC(CNc2ccc3ncc(-c4cccc(OC(F)(F)F)c4)n3n2)CC1
# Summary of the method: as §1
# [9] = compound: CN1CCN(CCOc2cc(OC3CCOCC3)c3c(Nc4c(Cl)ccc5c4OCO5)ncnc3c2)CC1 [saracatinib]
# Summary of the method: as §1
# [10] = compound: CN1CCN(c2nc(C3=C(c4c[nH]c5ccccc45)C(=O)NC3=O)c3ccccc3n2)CC1 [sotrastaurin]
# Summary of the method: as §1
# Chain of UniProt Q5MNZ9 (Q5MNZ9 whole entry, looked up): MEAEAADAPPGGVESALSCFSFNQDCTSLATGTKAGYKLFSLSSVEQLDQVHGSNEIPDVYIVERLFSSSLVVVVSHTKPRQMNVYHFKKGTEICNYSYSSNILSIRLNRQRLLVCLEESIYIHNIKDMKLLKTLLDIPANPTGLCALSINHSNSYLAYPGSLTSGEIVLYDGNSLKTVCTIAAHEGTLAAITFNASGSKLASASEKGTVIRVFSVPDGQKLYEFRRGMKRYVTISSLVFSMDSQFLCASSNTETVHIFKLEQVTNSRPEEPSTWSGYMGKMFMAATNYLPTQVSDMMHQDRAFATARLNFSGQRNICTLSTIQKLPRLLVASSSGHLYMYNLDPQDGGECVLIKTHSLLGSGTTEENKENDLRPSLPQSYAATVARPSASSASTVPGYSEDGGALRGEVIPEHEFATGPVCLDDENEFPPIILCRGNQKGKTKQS
# Chain of UniProt Q9Y5J1 (Q9Y5J1 whole entry, looked up): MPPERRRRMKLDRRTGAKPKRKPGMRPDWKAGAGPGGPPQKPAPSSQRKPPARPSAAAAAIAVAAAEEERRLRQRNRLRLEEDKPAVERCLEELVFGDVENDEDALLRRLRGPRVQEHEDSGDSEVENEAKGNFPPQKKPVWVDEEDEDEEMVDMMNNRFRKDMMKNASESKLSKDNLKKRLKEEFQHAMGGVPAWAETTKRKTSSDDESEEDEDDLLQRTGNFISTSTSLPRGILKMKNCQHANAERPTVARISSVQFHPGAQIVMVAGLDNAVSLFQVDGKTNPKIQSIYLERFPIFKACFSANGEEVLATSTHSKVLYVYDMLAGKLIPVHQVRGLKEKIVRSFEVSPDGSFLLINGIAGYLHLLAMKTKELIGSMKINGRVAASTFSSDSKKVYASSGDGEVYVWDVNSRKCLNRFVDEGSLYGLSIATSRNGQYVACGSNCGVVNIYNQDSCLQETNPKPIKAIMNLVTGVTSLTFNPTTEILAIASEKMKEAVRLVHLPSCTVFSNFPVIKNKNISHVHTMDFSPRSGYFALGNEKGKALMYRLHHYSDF
# Chain of UniProt Q86WB0 (Q86WB0 whole entry, looked up): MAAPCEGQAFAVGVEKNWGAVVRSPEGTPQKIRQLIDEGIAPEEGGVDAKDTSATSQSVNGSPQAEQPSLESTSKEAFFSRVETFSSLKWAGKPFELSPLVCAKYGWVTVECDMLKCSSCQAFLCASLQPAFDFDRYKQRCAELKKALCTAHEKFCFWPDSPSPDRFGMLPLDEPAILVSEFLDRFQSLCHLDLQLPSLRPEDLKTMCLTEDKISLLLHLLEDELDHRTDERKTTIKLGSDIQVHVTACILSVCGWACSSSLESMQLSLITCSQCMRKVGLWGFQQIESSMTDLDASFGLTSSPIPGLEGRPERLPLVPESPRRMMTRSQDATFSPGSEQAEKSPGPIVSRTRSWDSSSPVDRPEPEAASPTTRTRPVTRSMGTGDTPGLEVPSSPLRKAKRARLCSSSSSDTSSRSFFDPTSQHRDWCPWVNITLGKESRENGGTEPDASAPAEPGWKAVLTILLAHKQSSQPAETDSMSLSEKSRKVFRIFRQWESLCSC
# Chain of UniProt Q96K21 (Q96K21 whole entry, looked up): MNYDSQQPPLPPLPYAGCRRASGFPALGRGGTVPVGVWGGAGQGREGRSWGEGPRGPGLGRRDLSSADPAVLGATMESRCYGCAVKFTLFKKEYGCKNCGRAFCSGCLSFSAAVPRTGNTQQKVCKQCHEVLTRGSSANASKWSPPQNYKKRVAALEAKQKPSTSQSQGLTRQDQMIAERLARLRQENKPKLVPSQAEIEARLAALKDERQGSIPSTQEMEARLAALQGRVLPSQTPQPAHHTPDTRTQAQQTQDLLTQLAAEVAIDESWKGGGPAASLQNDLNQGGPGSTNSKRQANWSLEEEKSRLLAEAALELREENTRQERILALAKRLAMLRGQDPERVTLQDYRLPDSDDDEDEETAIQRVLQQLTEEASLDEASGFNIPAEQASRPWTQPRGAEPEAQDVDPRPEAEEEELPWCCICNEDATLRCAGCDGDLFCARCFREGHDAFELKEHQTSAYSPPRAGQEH
# Chain of UniProt P26640 (P26640 whole entry, looked up): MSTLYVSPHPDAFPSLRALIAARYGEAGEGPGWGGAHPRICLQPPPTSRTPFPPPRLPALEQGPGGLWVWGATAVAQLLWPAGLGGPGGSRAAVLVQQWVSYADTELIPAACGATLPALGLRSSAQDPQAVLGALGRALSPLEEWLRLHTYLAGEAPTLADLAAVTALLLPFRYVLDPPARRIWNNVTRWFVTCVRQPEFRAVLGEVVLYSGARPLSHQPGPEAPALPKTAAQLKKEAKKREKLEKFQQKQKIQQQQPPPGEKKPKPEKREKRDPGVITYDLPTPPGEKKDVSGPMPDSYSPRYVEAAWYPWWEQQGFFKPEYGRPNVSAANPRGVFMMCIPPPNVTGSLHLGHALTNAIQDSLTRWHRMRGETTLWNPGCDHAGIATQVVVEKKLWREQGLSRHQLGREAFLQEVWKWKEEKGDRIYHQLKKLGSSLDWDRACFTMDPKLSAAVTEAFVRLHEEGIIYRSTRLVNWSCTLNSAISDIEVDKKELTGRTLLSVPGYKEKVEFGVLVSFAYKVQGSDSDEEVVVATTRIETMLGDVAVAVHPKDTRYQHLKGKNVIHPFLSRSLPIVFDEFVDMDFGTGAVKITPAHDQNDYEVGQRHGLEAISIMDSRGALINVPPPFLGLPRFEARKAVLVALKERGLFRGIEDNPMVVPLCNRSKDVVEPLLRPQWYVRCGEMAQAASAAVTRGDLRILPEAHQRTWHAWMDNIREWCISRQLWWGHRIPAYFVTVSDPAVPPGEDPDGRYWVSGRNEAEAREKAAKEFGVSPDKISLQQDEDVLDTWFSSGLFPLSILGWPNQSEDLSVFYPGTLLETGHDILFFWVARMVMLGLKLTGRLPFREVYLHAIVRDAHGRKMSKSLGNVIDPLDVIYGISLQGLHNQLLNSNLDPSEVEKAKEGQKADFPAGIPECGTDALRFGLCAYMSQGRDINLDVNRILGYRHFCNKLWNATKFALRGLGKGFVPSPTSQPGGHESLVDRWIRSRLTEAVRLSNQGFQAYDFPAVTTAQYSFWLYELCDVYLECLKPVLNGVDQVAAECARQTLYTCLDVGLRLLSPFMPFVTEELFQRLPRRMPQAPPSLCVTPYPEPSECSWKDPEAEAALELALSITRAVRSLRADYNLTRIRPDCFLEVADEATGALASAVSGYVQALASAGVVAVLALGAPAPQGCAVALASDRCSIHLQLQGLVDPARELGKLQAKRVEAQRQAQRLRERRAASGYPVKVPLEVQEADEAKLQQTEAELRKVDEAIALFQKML
# Chain of UniProt Q9H3U1 (Q9H3U1 whole entry, looked up): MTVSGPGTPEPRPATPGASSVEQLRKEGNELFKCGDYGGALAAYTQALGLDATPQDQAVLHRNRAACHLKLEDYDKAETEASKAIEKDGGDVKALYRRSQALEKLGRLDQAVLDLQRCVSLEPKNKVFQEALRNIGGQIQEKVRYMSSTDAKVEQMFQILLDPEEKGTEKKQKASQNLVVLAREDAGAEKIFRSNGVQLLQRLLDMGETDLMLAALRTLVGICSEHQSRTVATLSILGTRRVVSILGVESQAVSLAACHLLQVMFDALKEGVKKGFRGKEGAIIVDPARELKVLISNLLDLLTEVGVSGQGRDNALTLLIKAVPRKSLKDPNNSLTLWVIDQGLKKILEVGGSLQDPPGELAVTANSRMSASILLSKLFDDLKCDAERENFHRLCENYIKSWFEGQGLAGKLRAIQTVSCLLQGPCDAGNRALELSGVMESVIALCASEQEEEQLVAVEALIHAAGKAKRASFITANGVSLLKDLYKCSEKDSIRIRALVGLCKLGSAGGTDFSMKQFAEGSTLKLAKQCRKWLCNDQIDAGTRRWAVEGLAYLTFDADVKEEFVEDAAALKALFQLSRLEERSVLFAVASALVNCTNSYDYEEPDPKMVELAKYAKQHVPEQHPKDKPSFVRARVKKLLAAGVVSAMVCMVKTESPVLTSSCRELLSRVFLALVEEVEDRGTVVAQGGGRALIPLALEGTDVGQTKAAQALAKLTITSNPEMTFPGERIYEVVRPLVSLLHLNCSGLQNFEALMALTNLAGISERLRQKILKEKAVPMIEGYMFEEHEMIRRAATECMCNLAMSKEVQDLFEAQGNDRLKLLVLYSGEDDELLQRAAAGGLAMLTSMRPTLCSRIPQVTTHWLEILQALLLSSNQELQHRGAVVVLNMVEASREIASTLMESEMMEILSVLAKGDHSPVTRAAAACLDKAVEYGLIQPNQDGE
# Chain of UniProt P30291 (P30291 whole entry, looked up): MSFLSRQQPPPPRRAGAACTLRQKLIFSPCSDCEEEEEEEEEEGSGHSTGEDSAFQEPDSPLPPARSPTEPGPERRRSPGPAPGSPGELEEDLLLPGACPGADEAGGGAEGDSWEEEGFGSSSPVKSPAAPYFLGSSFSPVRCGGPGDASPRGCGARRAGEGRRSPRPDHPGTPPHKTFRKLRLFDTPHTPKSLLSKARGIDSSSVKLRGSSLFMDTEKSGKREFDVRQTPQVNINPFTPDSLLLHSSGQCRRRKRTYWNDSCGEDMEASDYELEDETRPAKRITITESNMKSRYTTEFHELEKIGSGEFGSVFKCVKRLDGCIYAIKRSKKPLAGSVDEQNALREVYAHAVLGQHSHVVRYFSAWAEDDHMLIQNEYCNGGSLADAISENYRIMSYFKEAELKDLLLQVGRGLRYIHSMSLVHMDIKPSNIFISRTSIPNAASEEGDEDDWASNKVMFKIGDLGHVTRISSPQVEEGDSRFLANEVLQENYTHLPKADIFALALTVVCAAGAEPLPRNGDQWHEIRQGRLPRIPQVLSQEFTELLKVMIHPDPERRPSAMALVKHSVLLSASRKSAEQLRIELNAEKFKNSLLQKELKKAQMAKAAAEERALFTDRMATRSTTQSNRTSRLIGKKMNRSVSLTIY
# Chain of UniProt P58557 (P58557 whole entry, looked up): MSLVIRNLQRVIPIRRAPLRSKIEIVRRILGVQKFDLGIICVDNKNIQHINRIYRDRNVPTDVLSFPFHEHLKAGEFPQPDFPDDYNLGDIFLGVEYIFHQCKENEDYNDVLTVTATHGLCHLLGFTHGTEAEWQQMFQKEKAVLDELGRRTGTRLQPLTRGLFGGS
Target,log2 fold change [1],log2 fold change [2],log2 fold change [3],log2 fold change [4],log2 fold change [5],log2 fold change [6],log2 fold change [7],log2 fold change [8],log2 fold change [9],log2 fold change [10]
ZBTB33 (UniProt Q86T24),0.01,-0.017,-0.199,-0.002,-0.673 (active),0,0.034,-0.008,0.033,0.015
ZMYM4 (UniProt Q5VZL5),0.008,0.003,0.126,0.013,0.041,0.033,0.013,0.029,0.023,0.043
VPS39 (UniProt Q96JC1),-0.034,0.014,0.022,-0.029,-0.045,0.001,0.73 (active),-0.151,0.018,-0.008
ZMYM1 (UniProt Q5SVZ6),0.011,-0.017,0.05,-0.033,-0.124,0.017,-0.272 (active),0.127,0.013,0.05
XPO6 (UniProt Q96QU8),0.033,0.013,0.062,-0.03,-0.058,-0.049,0.448,0.071,-0.007,0
ZMYM2 (UniProt Q9UBW7),0.004,0.101,-0.016,-0.034,-0.253,-0.119,0.025,-0.196,0.018,-0.008
VARS (UniProt P26640),0.028,0.007,0.036,-0.077,-0.082,0.04,-0.014,-0.039,-0.001,0.03
ZNF217 (UniProt O75362),0.043,0.019,0.047,0.099,-0.021,-0.028,-0.021,0.076,0.013,0.052
UTP18 (UniProt Q9Y5J1),-0.011,0.067,-0.036,0.057,-0.069,0.024,-0.004,-0.042,0.031,0.012
WDR24 (UniProt Q96S15),0.083,-0.036,0.129,-0.055,-0.035,0.047,-0.026,0.043,0.078,0.082
ZNHIT6 (UniProt Q9NWK9),-0.001,0.035,0.009,0.023,-0.016,0.05,0.089,-0.071,-0.029,-0.005
ZNF451 (UniProt Q9Y4E5),-0.013,0.02,0.019,0.066,-0.063,-0.022,-0.047,-0.048,0.039,0.002
ZNF609 (UniProt O15014),0.165,0.033,0.027,0.011,0.005,0.022,-0.014,0.064,0.004,0.013
UQCC2 (UniProt Q9BRT2),-0.074,0.005,-0.039,-0.013,0.039,-0.039,0.287 (active),-0.086,-0.04,-0.083
YTHDF3 (UniProt Q7Z739),-0.019,0.002,0.119,0.058,-0.071,0.168,-0.041,0.01,0.076,-0.083
WDR45 isoform 2 (UniProt Q9Y484),-0.028,0.043,0.005,0.052,0,0.12,-0.19,0.086,0.01,0.024
WDR62 isoform 4 (UniProt O43379),0.004,0.065,0.031,-0.063,0,0.003,-0.009,-0.044,0.04,0.031
UNC13D (UniProt Q70J99),0.039,0.027,0.024,-0.073,-0.083,0.012,0.026,-0.015,0.05,-0.022
ZC3H11A (UniProt O75152),0.104,0.084,0.055,0.03,-0.022,0,0.283,-0.182,-0.016,0.013
YTHDC2 (UniProt Q9H6S0),0.068,0.022,0.07,-0.013,-0.027,0.025,0.025,0.005,0.015,0.022

Target,log2 fold change [1],log2 fold change [2],log2 fold change [3],log2 fold change [4],log2 fold change [5],log2 fold change [6],log2 fold change [7],log2 fold change [8],log2 fold change [9],log2 fold change [10]
VPS28 (UniProt Q9UK41),-0.012,0.016,0.178,-0.035,-0.012,0.067,-0.208,0.018,0.01,-0.007
XPO5 (UniProt Q9HAV4),-0.006,0.005,0.022,-0.028,-0.062,0.027,-0.043,-0.041,0.011,0.007
VANGL1 (UniProt Q8TAA9),-0.075,0.023,0.101,0.004,-0.009,0.105,-0.088,0.058,0.044,0.125
WDR20 isoform 7 (UniProt Q8TBZ3),0.047,0,0.087,0.054,-0.039,-0.017,0.039,-0.039,0.065,-0.036
USP34 (UniProt Q70CQ2),0.006,0.039,0.048,-0.054,-0.052,0.014,0.027,-0.079,0.026,-0.008
YDJC (UniProt A8MPS7),-0.022,0.006,0.017,0.01,-0.038,-0.063,0.012,0.055,0.024,0.008
UNC45A (UniProt Q9H3U1),0.013,0.012,0.018,-0.022,-0.039,0.025,0.02,-0.081,0.017,-0.001
XPOT (UniProt O43592),-0.023,0.014,0.011,-0.097,-0.047,0.036,-0.065,-0.001,-0.005,0.002
VPS13C (UniProt Q709C8),0.018,0.028,0.12,0.112,-0.017,-0.01,0,0.02,0.028,0.026
WDR91 (UniProt A4D1P6),-0.096,0.028,0.046,-0.043,-0.023,0.055,-0.01,0.041,0.067,0.019
ZC3H13 (UniProt Q5T200),-0.027,-0.037,-0.045,0.036,-0.013,-0.031,0.033,0,-0.046,0.222
USP9X (UniProt Q93008),-0.013,0.014,0.038,-0.065,-0.053,0.033,-0.042,-0.036,0.03,0.007
VPS33A (UniProt Q96AX1),-0.012,0.022,0.037,0.018,-0.042,0.018,-0.041,-0.033,-0.001,0.03
VPS54 (UniProt Q9P1Q0),0.046,-0.015,-0.042,-0.037,0.068,-0.259,-0.278,0.141,0.05,-0.087
ULK3 isoform 4 (UniProt Q6PHR2),0.022,-0.042,0.001,-0.196,-0.139,–,-0.634 (active),-0.285,0.18,-0.077
URGCP (UniProt Q8TCY9),0.191,–,-0.023,–,–,-0.069,–,–,0,–
USP22 (UniProt Q9UPT9),-0.019,–,0.008,0.026,–,0.034,0.031,0,-0.026,0.018
ZNF346 (UniProt Q9UL40),–,0.007,0.013,0.029,-0.047,-0.018,0.017,-0.051,0.001,0.011
ZSWIM8 isoform 4 (UniProt A7E2V4),-0.173,–,0.22,0.039,–,0.038,-0.094,-0.071,0.018,0.039
UTRN isoform 2 (UniProt P46939),–,–,-0.019,-0.318,–,–,0.148,-0.003,–,–

Target,log2 fold change [1],log2 fold change [2],log2 fold change [3],log2 fold change [4],log2 fold change [5],log2 fold change [6],log2 fold change [7],log2 fold change [8],log2 fold change [9],log2 fold change [10]
ZFYVE19 isoform 3 (UniProt Q96K21),–,0.048,-0.037,–,-0.231,–,–,–,–,–
ZNF146 (UniProt Q15072),–,–,–,–,–,–,–,–,0.247,–
WSB1 (UniProt Q9Y6I7),–,–,–,–,–,0.105,0.078,0.08,-0.159,–
WIPI1 (UniProt Q5MNZ9),–,0.044,0.04,0.119,-0.014,-0.043,-0.079,0.022,0.025,-0.074
WEE1 (UniProt P30291),0.029,0.056,0.015,-0.25,-0.032,-0.077,–,–,-0.016,-0.1
ZNF845 (UniProt Q96IR2),0.085,-0.024,0.088,–,-0.044,0.135,-0.012,0.078,-0.019,-0.012
UNKL (UniProt E9PDK2),-0.118,–,0.047,-0.075,–,–,–,–,0.002,-0.05
VHL (UniProt P40337),0.027,–,-0.005,-0.065,–,-0.054,0.11,-0.086,0.019,-0.038
ZSCAN26 (UniProt Q16670),–,–,–,–,–,–,–,–,–,-0.239
WIPI2 isoform 6 (UniProt Q9Y4P8),–,–,0.04,–,–,–,-0.24,-0.016,–,–
ZC3HC1 (UniProt Q86WB0),-0.006,0.027,-0.029,-0.036,0.015,0.008,0.253 (active),-0.075,-0.03,-0.022
XPOT (UniProt F5GYW6),–,-0.204,–,–,-0.112,–,–,–,–,–
ZSCAN21 (UniProt Q9Y5A6),–,–,–,-0.024,–,–,0.043,0.053,–,–
VPS72 (UniProt Q15906),0.054,-0.139,–,-0.009,0.162,0.021,0.056,0.078,0.04,0.024
ZKSCAN8 (UniProt Q15776),0.049,-0.173,–,-0.019,-0.17,-0.001,–,–,0.028,0.027
ZNF281 (UniProt Q9Y2X9),–,–,–,–,–,0.011,–,–,-0.069,0.028
YBEY (UniProt P58557),-0.119,–,–,-0.054,–,–,–,–,-0.058,–
WAS (UniProt P42768),–,–,0.046,0.043,–,–,0.007,0.019,-0.136,–
ZNF644 (UniProt Q9H582),0.027,–,0.045,0.047,–,-0.136,-0.05,-0.023,-0.086,0.013
ZYG11A (UniProt Q6WRX3),–,-0.15,0.286,–,-0.017,-0.035,-0.16,0.011,–,–
